High-throughput results from PubChem.
Coupling enz: counter-screen for Giardia aldolase inhibitors: coupling enzyme system. AID 2472. hit rate 0.67% among 290,000. coupling enzyme system counterscreen, AmpLite Red fluorescence. activity change, negative = inhibition, % at 58.2 µM, hits read low; in the data active means activity change below about -30%
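Compounds tested against the coupling enzymes alone at 57.5 uM final; readout was AmpLite Red fluorescence (525/598 nm) after 20 min at RT.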
Tau fluor counter: counter-screen for tau fibril formation inhibitors | tau K18 P301L Alexa594 fluorescence, heparin fibrillization | AID 1463 | Potency, µM (series often up to 57.7 µM), inactives show at the highest dose activity change, negative = decrease | hit rate 0.93% among 280,000; further: potency means the concentration at half of the fitted maximal effect; nearly all actives have a fitted effect of over 55% in size
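Human K18 P301L tau (15 uM unlabeled plus 0.24 uM Alexa 594-labeled, final) in 100 mM sodium acetate pH 7 was mixed with compound and 20 uM heparin and incubated 6 hr at 37 C.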
USP1-UAF1 inh: USP1/UAF1 (human) deubiquitinase inhibition. O94782. recombinant USP1/UAF1, Ub-Rhodamine cleavage fluorescence. Potency, µM (titrated, usually from 57.1 µM), for inactives: at the top dose activity change, negative = inhibition, actives largely listed as inhibitors. hit rate 0.23% among 390,000. AID 743255; further: potency means the concentration at half of the fitted maximal effect; nearly all actives have a fitted effect of over 60% in size
Target sequence (O94782 whole entry, looked up): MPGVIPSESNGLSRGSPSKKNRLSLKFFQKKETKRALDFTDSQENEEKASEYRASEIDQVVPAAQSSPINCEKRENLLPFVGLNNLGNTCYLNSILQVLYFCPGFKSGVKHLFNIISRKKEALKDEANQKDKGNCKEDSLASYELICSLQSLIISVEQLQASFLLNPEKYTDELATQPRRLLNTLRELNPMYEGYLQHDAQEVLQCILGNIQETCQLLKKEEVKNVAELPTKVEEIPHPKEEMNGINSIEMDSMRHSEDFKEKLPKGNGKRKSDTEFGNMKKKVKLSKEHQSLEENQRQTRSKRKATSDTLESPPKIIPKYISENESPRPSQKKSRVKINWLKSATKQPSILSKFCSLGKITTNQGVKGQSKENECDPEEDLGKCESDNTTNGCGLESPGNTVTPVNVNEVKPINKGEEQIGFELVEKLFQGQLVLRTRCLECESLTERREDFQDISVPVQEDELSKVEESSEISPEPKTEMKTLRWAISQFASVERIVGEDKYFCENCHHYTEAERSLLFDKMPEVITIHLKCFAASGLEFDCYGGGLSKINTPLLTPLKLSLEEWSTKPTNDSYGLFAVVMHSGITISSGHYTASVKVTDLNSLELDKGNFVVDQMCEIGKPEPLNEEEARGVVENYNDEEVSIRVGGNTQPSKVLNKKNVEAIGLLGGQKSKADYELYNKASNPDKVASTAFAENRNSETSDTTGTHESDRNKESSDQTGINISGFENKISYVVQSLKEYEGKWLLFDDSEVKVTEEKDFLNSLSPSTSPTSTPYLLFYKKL
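USP1/UAF1 complex (1 nM) preincubated 15 min at room temperature with compound, then Ub-Rho substrate (150 nM final) added. Kinetic fluorescence at 480/540 nm over 6 reads at 60 s intervals; 50 mM HEPES pH 7.8, 0.5 mM EDTA, 0.1 mg/ml BSA, 1 mM TCEP, 0.01% Tween-20.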
Tau fibril ThT: blocks human tau fibril formation measured by thioflavin T. recombinant tau K18 P301L, heparin-induced fibrillization, ThT fluorescence. Potency, µM (series often up to 57.4 µM), for the others: top-dose activity, negative = inhibition, most hits filed as inhibitors. hit rate 2.1% among 270,000; further: potency means the concentration at half of the fitted maximal effect; nearly all actives have a fitted effect of over 55% in size
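Using a mix of unlabeled (15 uM) and Alexa 594-labeled (0.24 uM) tau K18 P301L, heparin-triggered fibrillization over 6 hr at 37 C was scored by ThT fluorescence.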
Tau fibril FP: tau fibrillization inhibition (FP). P10636. K18 P301L tau heparin fibrillization, Alexa594 FP, 6 h. Potency, µM (series often up to 57.7 µM), for the others: at the highest dose activity, negative = inhibition, actives largely listed as inhibitors. hit rate 0.39% among 280,000. AID 1468; further: potency means the concentration at half of the fitted maximal effect; nearly all actives have a fitted effect of over 55% in size
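Human K18 P301L fragment (15 uM unlabeled plus 0.24 uM Alexa 594-labeled) in 100 mM sodium acetate pH 7 with compound, aggregation induced by 20 uM heparin for 6 hr at 37 C. ThT (30 uM) added for 1 hr, then Alexa 594 FP read.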
* hit, by the source's call; ? = inconclusive; . = no result shown; [ ] = remark or other dose. Only some compounds are listed: those with a hit (about 2.3% of all), similar ones and a draw of the others. Unless noted, the call rests on the fitted dose curve; in most records, active means well fitted curve in the direction sought with a large enough effect; inconclusive means small, poorly fitted or top-dose-only effect, or another doubt; inactive means no such curve, though single readings can be large; an effect the other way counts as inactive or inconclusive. On the % scale 0 is the no-effect control and ±100 the full control effect.

SMILES	Coupling enz	Tau fluor counter	USP1-UAF1 inh	Tau fibril ThT	Tau fibril FP
COc1cc(/C=N/N2C(=O)CSC2=S)ccc1O	0	-20%	-18%	14µM*	-6%
CCCOC(=O)c1c(N)sc(C(=O)OCC)c1C	1	?	-10%	?	1%
O=C(CSc1nc2ncc(Br)cc2[nH]1)c1ccc([N+](=O)[O-])cc1	2	?	-22%	28µM*	?
Nc1ccc(/C=C/C(=O)c2cccs2)cc1	-3	?	25µM*	?	-4%
COc1ccc(NS(=O)(=O)c2ccc3[nH]c(=O)ccc3c2)cc1OC	.	8.9µM*[quencher]	-1%	?	-18%
COc1cc(C(C#N)N2CCCCC2)ccc1O (configuration not stated)	-20	-2%	-17%	-7%	-4%
Fc1cccc(NC(=S)NNc2c3ccccc3nc3ccccc23)c1	-11	11µM*[quencher]	?	7.9µM*	-17%
O=[N+]([O-])c1cccc(N/N=C/c2cccc(O)c2O)c1	-13	16µM*[quencher]	-8%	7.9µM*	5%
Cc1ccc(NC(=S)c2nc3ccccc3[nH]2)cc1	-1	?	-10%	7.9µM*	-2%
CCNC(=O)N1c2ccc(OC)cc2C(C)=CC1(C)C	-40*	-21%	-9%	?	-5%
Cc1[nH]n(-c2ccccc2)c(=O)c1C(C[N+](=O)[O-])c1ccc(Br)cc1 (configuration not stated)	-13	-27%	?	?	0%
Cc1[nH]c2ccccc2c1C(C[N+](=O)[O-])c1cccs1 (configuration not stated)	-6	?	-17%	5%	13%
COc1cccc(NC(=O)Cn2c(=O)n(-c3ccccc3)c(=O)c3ccc(C(=O)NCc4ccc5c(c4)OCO5)cc32)c1	.	-29%	-19%	15%	32µM*
O=C(NCCc1c[nH]c2ccccc12)OCCSS(=O)(=O)O	15	-15%	-23%	14µM*	?
O=C(Nc1ccc(F)cc1)Nc1ccccc1NS(=O)(=O)c1cccs1	4	?	-12%	-10%	-11%
COc1ccc(/C=N/NC(=O)CSc2ccccc2)cc1OC	1	-2%	3%	-13%	-2%
Cc1c2ccccc2nc2c(F)c(NCCO)c(F)c(F)c12	-30	?	?	13µM*	?
CCOC(=O)c1cnc2cc(C(F)(F)F)ccc2c1N1CCN(c2ccc(F)cc2)CC1	.	-26%	?	-15%	5%
Cc1cc(F)ccc1S(=O)(=O)Nc1ccccc1C(=O)Nc1ncn[nH]1	-3	-15%	-4%	-13%	3%
N#CC1=C(N)SC(N)=C(C#N)C1c1cccc(O)c1	-32*	-23%	?	?	?
CCN1C[C@@H]2[C@@H]3C(=O)N(C)C(=O)[C@@H]3[C@](C)(C1=O)N2C(=O)c1ccc(Cl)cc1	.	.	-18%	.	.
COC(=O)c1cc2occc2n1Cc1nc(-c2cccc(Br)c2)oc1C	.	-11%	-5%	3%	-3%
COc1cc2c(cc1OC)[C@@H]1O[C@](c3ccsc3)(C2)Oc2cc(C)n(-c3ccccc3)c(=O)c21	0	.	.	.	.
Cc1ccc(C)n1-c1nnc(N2CCC(C(=O)Nc3ccccc3Br)CC2)s1	.	-12%	-11%	-19%	4%
CC(C)N1CCC2(CC1)C(C#N)=C(N)NC(S)=C2C#N	-6	?	.	20µM*	?
SMILES	Coupling enz	Tau fluor counter	USP1-UAF1 inh	Tau fibril ThT	Tau fibril FP
CC(O)CNc1nc2sc3c(c2c(=O)n1CCc1ccccc1)CCCCC3 (configuration not stated)	-1	10µM*[quencher]	-9%	?	12%
O=C(Cc1ccccc1Nc1c(Cl)cccc1Cl)OCO/N=[N+](\[O-])N1CCCC1	-25	.	.	.	.
COc1ccc(S(=O)(=O)NCCC(=O)NCc2ccccc2)cc1	2	7.9µM*[quencher]	-7%	10%	?
O=C(N/N=C/c1ccc(O)c([N+](=O)[O-])c1)C1CC1(c1ccccc1)c1ccccc1 (configuration not stated)	4	?	-14%	14µM*	7%
Cc1ccc(Oc2cc(NC(=O)CCCn3nc([N+](=O)[O-])cc3C)cc([N+](=O)[O-])c2)cc1	-1	10µM*[quencher]	-11%	-7%	3%
O=C(COc1ccccc1C(=O)N/N=C\c1ccc(O)c(O)c1)N/N=C/c1ccc(O)c(O)c1	-3	?	-12%	13µM*	10%
O=C(c1ccccc1Cl)N(Cc1ccco1)Cc1ccco1	.	-2%	-10%	4%	0%
CCOc1cc(-c2nc(-c3ccccc3)c(-c3cc([N+](=O)[O-])ccc3C)[nH]2)ccc1O	-8	11µM*[quencher]	-16%	?	13%
CC1=C(C(=O)N(C)C)CC(CC(=O)NC2CCCC2)C(=O)N1CCC1=CCCCC1 (configuration not stated)	.	.	-20%	.	.
CCCC(=O)N1CCN(c2ccc(NC(=O)c3cc4ccccc4o3)cc2Cl)CC1	-40*	?	-17%	?	5%
Oc1c(Br)cc(Cl)cc1C=Nc1ccc(N2CCOCC2)cc1	-8	-18%	-20%	16µM*	-18%
CC(=O)N1CCC2(CCN(Cc3cc(C(F)(F)F)cc(C(F)(F)F)c3)CC2)CC1	-2	.	.	.	.
Cc1ccc(C=Nc2ccccc2C(N)=O)o1	-10	-4%	-11%	-15%	4%
CCOc1ccc(NCc2cccn2-c2nnc(N3CCC(C(=O)NCc4ccccc4Cl)CC3)s2)cc1	.	?	-3%	?	8%
CCCN1C(=O)/C(=C/c2ccc3c(c2)OCO3)NC1=S	-1	-18%	0%	-18%	2%
C=CCn1c(N)c(C(=O)Nc2cccc(C)c2)c2nc3ccccc3nc21	-34*	11µM*[quencher]	?	?	?
CC(S(=O)(=O)c1ccccc1)S(=O)(=O)c1ccccc1	.	.	-25%	.	.
